Screens as filed in PubChem BioAssay.
This is a sample that favours compounds with a hit; in the whole collection about 3.4% have one here.
ADAM17 inh = inhibits human ADAM17 | P78536 | recombinant ADAM17, EDANS/DABCYL FRET peptide cleavage | inhibition, % at 6.95 µM | 0.83% of 370,000 active;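 active = inhibition above the mean of compounds lying between control limits plus 3 SD, set per campaign, cut at about 8.5% in these data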
ADAM10 inh = inhibitors of human ADAM10 | O14672 | recombinant ADAM10, EDANS/DABCYL FRET peptide cleavage, 3 h | inhibition, % at 7 µM | 0.62% of 370,000 active | AID 720582;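 active = inhibition above a per-campaign cutoff equal to the mean of compounds falling between control-based bounds plus 3 SD, cut at about 20% in these data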
proKLK7 act = proKLK7 (human) activation, primary screen; purified proKLK7, EDANS-DABCYL substrate fluorescence; 100% is mature enzyme control, 0% vehicle; activation, % at 7 µM; 0.9% of 370,000 active; AID 652039; P49862;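 active = activation above the mean of all tested compounds plus 3 SD, computed per campaign excluding outliers beyond control limits, cut at about 13% in these data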
PLC-gamma1 inh = blocks human PLC-gamma1 enzyme activity; P19174; purified PLC-gamma1, fluorogenic substrate, fluorescence; inhibition, % at 12.2 µM; 0.84% of 370,000 active; AID 720700; in the data active = inhibition above about 9.5%
Target sequence (P19174 whole entry, looked up): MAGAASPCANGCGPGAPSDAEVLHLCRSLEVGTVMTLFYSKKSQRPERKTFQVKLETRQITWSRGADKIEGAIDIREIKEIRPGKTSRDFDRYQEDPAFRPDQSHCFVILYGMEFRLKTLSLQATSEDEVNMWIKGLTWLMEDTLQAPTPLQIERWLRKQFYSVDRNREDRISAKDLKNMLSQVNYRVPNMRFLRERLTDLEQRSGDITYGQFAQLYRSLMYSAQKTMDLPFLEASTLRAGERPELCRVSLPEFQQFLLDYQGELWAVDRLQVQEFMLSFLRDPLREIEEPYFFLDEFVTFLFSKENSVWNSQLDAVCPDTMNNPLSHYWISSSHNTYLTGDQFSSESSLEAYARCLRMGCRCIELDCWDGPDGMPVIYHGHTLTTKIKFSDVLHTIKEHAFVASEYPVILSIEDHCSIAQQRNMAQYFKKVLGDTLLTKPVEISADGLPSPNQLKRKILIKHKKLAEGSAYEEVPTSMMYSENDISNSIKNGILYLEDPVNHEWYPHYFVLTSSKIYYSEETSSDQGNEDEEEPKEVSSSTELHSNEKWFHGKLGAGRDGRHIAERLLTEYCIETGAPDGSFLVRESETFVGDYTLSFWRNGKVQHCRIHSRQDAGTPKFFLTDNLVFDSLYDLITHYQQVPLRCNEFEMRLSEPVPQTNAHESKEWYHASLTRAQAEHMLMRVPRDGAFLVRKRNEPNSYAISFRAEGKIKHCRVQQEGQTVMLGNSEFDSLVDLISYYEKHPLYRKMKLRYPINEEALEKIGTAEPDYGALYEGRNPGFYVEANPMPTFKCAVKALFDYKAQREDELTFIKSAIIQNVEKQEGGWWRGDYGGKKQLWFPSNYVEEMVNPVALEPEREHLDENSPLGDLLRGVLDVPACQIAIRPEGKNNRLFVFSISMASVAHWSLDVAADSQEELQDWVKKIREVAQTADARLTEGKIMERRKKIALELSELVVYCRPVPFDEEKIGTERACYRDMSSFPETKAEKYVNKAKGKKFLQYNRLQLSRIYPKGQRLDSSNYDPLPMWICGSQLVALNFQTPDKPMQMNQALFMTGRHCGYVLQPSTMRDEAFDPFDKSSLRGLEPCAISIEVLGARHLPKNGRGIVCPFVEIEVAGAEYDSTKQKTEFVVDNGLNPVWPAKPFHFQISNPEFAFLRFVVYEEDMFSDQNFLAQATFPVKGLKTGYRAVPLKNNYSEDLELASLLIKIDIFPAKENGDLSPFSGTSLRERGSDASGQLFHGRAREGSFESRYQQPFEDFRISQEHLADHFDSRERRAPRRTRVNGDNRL
HGIII-sPLA2 inh = Blocks human group III sPLA2 activity. Q9NZ20. QFRET BODIPY PC-A2 liposome hydrolysis, fluorescence. inhibition, % at 12.2 µM. 0.56% of 370,000 active. AID 743126;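 active = inhibition above mean plus 3 SD of compounds lying within the high and low control bounds, cut at about 19% in these data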
PLC-beta3 inh = PLC-beta3 (human) inhibition, primary screen; Q01970; Purified PLC-beta3, fluorogenic substrate, fluorescence; inhibition, % at 12.2 µM; 0.18% of 370,000 active; AID 720704
PLCgamma1 ctr = counter-screen for PLC-beta3 inhibitors: inhibitors of human PLC-gamma1; 3.1% of 3,300 active; shares compounds with PLC-gamma1 inh; inhibition, % at 12.3 µM; purified PLC-gamma1, fluorogenic substrate, fluorescence; in the data active = inhibition above about 9.5%
PLCb3 confirm = confirmation of human PLC-beta3 inhibitors; purified PLC-beta3, fluorogenic substrate fluorescence; inhibition, % at 12.3 µM; shares compounds with PLC-gamma1 inh; 1% of 3,300 active
Each line names hits and unclear results; the compound was inactive in the other large screens (follow-up assays come after a bar, where shown). Cut-off read from the data, not from the text of the source, unless noted: active = inhibition above about 11%; inactive = the rest.

O=C1c2cc(CO)cc(O)c2C(=O)c2c(O[C@@H]3OC(CO)[C@@H](O)[C@@H](O)[C@@H]3O)cccc21 (some centres not stated)	none
CCN(CC)c1ccc(/C=N/NC(=O)OC)c(O)c1	none
C[C@H](CO)N1C[C@H](C)[C@@H](CN(C)S(=O)(=O)c2cccs2)Oc2ccc(NC(=O)Nc3ccc4c(c3)OCO4)cc2C1=O	none
COc1ccc(-c2cc(NC(=O)Cc3c(C)[nH]c4ccccc34)ccc2Nc2cccnc2)cc1OC	none
C=CCNC(=S)N(C)[C@H]1C[C@H]2c3cc(-c4ccccc4C)ccc3CCN2C[C@H]1[C@H](C)O	none
COC(=O)[C@]12C[C@H](CC(=O)N3CCOCC3)C(=O)N(CCc3ccc(OC)c(OC)c3)C1=C[C@H](COCc1ccccc1)O[C@@H]2C	none
CN(C)[C@H]1CCN(c2ccc3c(c2)O[C@H]2CCN(C2)S3(=O)=O)C1	none
Cc1noc(C)c1NC(=O)NC(c1ccccc1)c1ccccc1	PLC-gamma1 inh 10 | PLCgamma1 ctr inactive | PLCb3 confirm inactive
COc1cc(C(=O)Nc2cccc(-c3nc4ccccc4o3)c2C)cc(OC)c1OC	PLC-gamma1 inh 14 | PLCgamma1 ctr inactive | PLCb3 confirm inactive
CCOc1ccc(C(=O)Nc2ccc3c(c2)OCCO3)cc1[N+](=O)[O-]	PLC-gamma1 inh 10 | PLCgamma1 ctr inactive | PLCb3 confirm inactive
O=C(Cc1ccccc1)NCCCN1CCN(CCCNC(=O)Cc2ccccc2)CC1	PLC-gamma1 inh 11 | PLCgamma1 ctr inactive | PLCb3 confirm inactive
CC(=O)NC[C@H]1O[C@@H](n2ccc(N)nc2=O)[C@H](O)[C@@H]1O	PLC-gamma1 inh 10 | PLCgamma1 ctr inactive | PLCb3 confirm inactive
CCOc1ccc(C(=O)NCCC2=CCCCC2)cc1OCC	PLC-gamma1 inh 11 | PLCgamma1 ctr inactive | PLCb3 confirm inactive
CCCCCCCCNS(=O)(=O)CC1NCc2ccc(C)cc21 (configuration not stated)	none
COc1ccc(CCNc2oc(Cc3cccc4ccccc34)nc2C#N)cc1OC	none
CCc1nc2sc3c(c2c(=O)n1N)CCC3	PLC-gamma1 inh 11 | PLCgamma1 ctr inactive | PLCb3 confirm inactive
Cc1[nH]n(-c2ccccc2)c(=O)c1C(c1ccc(O)c([N+](=O)[O-])c1)c1c(C)[nH]n(-c2ccccc2)c1=O	PLC-gamma1 inh 22 | PLCgamma1 ctr inactive | PLCb3 confirm inactive
COC(=O)C1CN(Cc2ccc(OC)cc2)CCS(=O)(=O)N1Cc1ccc(C)cc1 (configuration not stated)	none
O=C(NCCCN1CCOCC1)c1ccccc1	PLC-gamma1 inh 12 | PLCgamma1 ctr inactive | PLCb3 confirm inactive
CC(C)CC(NC(=O)C1CCCN1C(=O)OC(C)(C)C)C(=O)NCC(N)=O (configuration not stated)	PLC-beta3 inh 14 | PLCgamma1 ctr inactive | PLCb3 confirm inactive
COc1ccc(NC(=O)CN2CCC(C)CC2)cc1	PLC-gamma1 inh 12 | PLCgamma1 ctr inactive | PLCb3 confirm inactive
COc1ccc(-c2nnc(SCC(=O)Nc3ccccc3)n2C)cc1	PLC-gamma1 inh 13 | PLCgamma1 ctr inactive | PLCb3 confirm inactive
Cc1ccc(NC(=O)CN(C)Cc2nc3ccccc3c(=O)[nH]2)c(Br)c1	none
O=C(C1CCN(c2ncnc3c2sc2cccc(F)c23)CC1)N1CCN(C(=O)C2CCCO2)CC1 (configuration not stated)	none
N/C(=N\OC(=O)CC1CCCCC1)c1cccc([N+](=O)[O-])c1	none
CC(C)=CCC[C@@]1(C(=O)O)[C@H]2CC=C(CO)[C@@H]1CC/C(C)=C/CC/C(C)=C/C2	none
C=CC[C@@H]1NN2C(=O)[C@@H](CCCC)[C@@H]3c4cc5ccccc5cc4C=NN3[C@@H]2c2cc3ccccc3cc21	none
